According to PubChem BioAssay (NCATS):
Inconclusive results are not listed. A number with no mark means an inactive call. Calls follow the shape of the dose curve; as a rule, active = well fitted inhibition curve with a large enough effect; inconclusive = small, poorly fitted or top-dose-only effect; inactive = flat fitted curve, though single readings scatter. Square brackets hold non-standard residues; d marks the D form. Peptide text beside a SMILES is read from it. ξ: configuration not given here. ξPhe(βξ-Me) = CC(c1ccccc1)C(N)C(=O)O; GABA = NCCCC(=O)O

Target: Aldehyde dehydrogenase, mitochondrial (Homo sapiens) (UniProt P05091)
Assay: qHTS for Inhibitors of the Aldehyde Dehydrogenase Family (ALDH2) Primary screen (AID 2061308);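 also: plate controls were vehicle for no effect and reference inhibitor for full effect; nearly all actives have a fitted effect of over 55% in size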
Conditions: ALDH2 enzyme inhibition qHTS, 1536-well; series mostly up to 56 µM; activity change, negative = inhibition: at the top concentration

Row | Structure (SMILES) | activity change, negative = inhibition
1 | O=C(O)Cc1cn([C@@H]2O[C@H](CO)[C@@H](O)[C@H](O)[C@H]2O[C@@H]2O[C@H](CO)[C@@H](O)[C@H](O)[C@H]2O)c2ccccc12 | -6.43% [at 28 µM]
2 | C/C(=C\CCC(C)CCO)C(=O)O[C@@H]1[C@@H](O)[C@H](OC2OC=C(C(=O)O)C3CCC(C)(O)C23)O[C@H](CO)[C@H]1O (some centres not stated) | -3.09% [at 28 µM]
3 | C[C@@H]1CC[C@@]2(OC1)O[C@H]1C[C@H]3[C@@H]4CC=C5C[C@@H](O)CC[C@]5(C)[C@H]4CC[C@]3(C)[C@H]1[C@@H]2C | 11.5% [at 28 µM]
4 | COc1ccc(-n2c(SCC#N)nc3sc4c(c3c2=O)CCCC4)cc1 | -1.98%
5 | COc1cc(C/C(=C/NC(C)=O)N(CC(=O)Cc2ccccc2)C(C)=O)cc2c1OCO2 | -9.12% [at 28 µM]
6 | COC(=O)c1cc(OC)cc(OC)c1C(=O)c1c(OC)cc2c(c1O)C1CCCC(C)(O2)O1 (configuration not stated) | -6.3% [at 28 µM]
7 | OC[C@@]1(O)CO[C@@H](OC[C@H]2O[C@@H](OCc3ccccc3)[C@H](O)[C@@H](O)[C@@H]2O)[C@@H]1O | 8.44% [at 28 µM]
8 | COc1c2cc(c(O)c1OC)-c1cc(ccc1O)CCC(O)CCCC2 (configuration not stated) | -2.61%
9 | CC1=C2C[C@@]3(C)[C@@H](CCC[C@@H]3C)C[C@@]2(O)OC1=O | -14.9%
10 | COc1ccccc1[C@@H]1C2=C(CC(C)(C)CC2=O)Nc2n[nH]c(C(F)(F)F)c21 | 0.366%
11 | COc1cc(C(=O)OC[C@@]2(O)CO[C@@H](O[C@H]3[C@H](Oc4ccc(C(=O)O)cc4OC)O[C@H](CO)[C@@H](O)[C@@H]3O)[C@@H]2O)ccc1O | 4.69% [at 16.9 µM]
12 | CCCCC(=O)N(Cc1ccc(-c2ccccc2-c2nn[nH]n2)cc1)C(C(=O)O)C(C)C (configuration not stated) | -4.13%
13 | CC1NC(=O)CCCNC(=O)C(Cc2c[nH]c3ccccc23)NC(=O)C(C)NC(=O)C(C(C)C)NC(=O)C(C(C)c2ccccc2)NC(=O)C(C(C)C)NC1=O (stereo not drawn) (cyclo([GABA]AV[ξPhe(βξ-Me)]VAW); configuration not given here) | 11.4% [at 16.9 µM]
14 | C/C=C/C=C/C1=C2C(=O)C3(C)C4C(C(=O)CC(O)/C=C/C)=C(O1)C1(C)C2C2(C)OC1(O)C4(C)OC23O (configuration not stated) | -12.6% [at 28 µM]
15 | CC12CC34CC(O)C5C(CO)(CO)CC(=O)CC5(C)C3CC1C2C4 (configuration not stated) | 13.6%
16 | CC(CCC1C(C(=O)O)=CC(=O)CC1(C)C)O[C@@H]1O[C@H](CO)[C@@H](O)[C@H](O)[C@H]1O (some centres not stated) | 8.61%
17 | CC(C)(C)OC(=O)c1ncn2c1C(C)(C)Nc1ccccc1-2 | 3.8%
18 | C=C1CC[C@@H]2[C@@](C)(CO[C@@H]3O[C@H](CO)[C@@H](O)[C@H](O)[C@H]3O)[C@H](O)CC[C@@]2(C)[C@@H]1CC/C(C)=C/CO[C@@H]1O[C@H](CO)[C@@H](O)[C@H](O)[C@H]1O | 6.76% [at 16.9 µM]
19 | C[C@@H]1O[C@@H](OC[C@H]2O[C@@H](OC(CCCCc3ccc(O)cc3)CCc3ccc(O)cc3)[C@H](O)[C@@H](O)[C@@H]2O)[C@H](O)[C@H](O)[C@H]1O (some centres not stated) | 2.23% [at 16.9 µM]
20 | CC1(C)S[C@@H]2[C@H](NC(=O)[C@H](N)c3ccc(O)cc3)C(=O)N2[C@H]1C(=O)O | -14.5%
21 | Cn1c(=O)c2nc(/C=C/c3cccc(Cl)c3)n(C)c2n(C)c1=O | -8.24% [at 114 µM]
22 | NCCCNc1ccc(Nc2nccc(Nc3cc(C4CC4)[nH]n3)n2)cc1 | 3.42%
23 | CC1(C)CCCC2(C)c3c4c(c(=O)oc(=O)c3=CCC12)=CCC1C(C)(C)CCCC41C (configuration not stated) | 8.91% [at 28 µM]
24 | CC(=O)O[C@@H]1C[C@@]23C[C@@]24CC[C@H](OC2OC[C@@H](O)[C@H](O)[C@H]2O)C(C)(C)[C@@H]4CC[C@H]3[C@]2(C)CC3OC4(C[C@@H](C)C3[C@@]12C)OCC1(C)OC14 (some centres not stated) | -3.02% [at 16.9 µM]
25 | CC1OC(OCC2OC(OC3CCC4(C)C(CCC5(C)C4CC=C4C6CC(C)(C)CCC6(C(=O)OC6OC(CO)C(O)C(O)C6O)CCC45C)C3(C)CO)C(O)C(O)C2O)C(O)C(O)C1O (configuration not stated) | 0.385% [at 16.9 µM]
26 | Cc1cccc(/C=N/Nc2cc(N3CCOCC3)n3nc(-c4ccncc4)cc3n2)c1 | 5.99%
27 | C[C@@H]1O[C@@H](O[C@@H]2[C@@H](O)[C@H](O[C@H]3[C@H](O[C@H]4CC[C@@]5(C)C(CC[C@]6(C)C5CC=C5[C@@H]7CC(C)(C)CC[C@]7(C(=O)O[C@@H]7O[C@H](CO)[C@@H](O)[C@H](O)[C@H]7O[C@@H]7O[C@@H](C)[C@H](O[C@@H]8O[C@@H](C)[C@H](O)[C@@H](O)[C@H]8O)[C@@H](O)[C@H]7O)CC[C@]56C)[C@@]4(C)CO)O[C@H](C(=O)O)[C@@H](O)[C@@H]3O)O[C@H](CO)[C@H]2O)[C@H](O)[C@H](O)[C@H]1O (some centres not stated) | 7.29% [at 11.2 µM]
